Assay [1] in a line: AP1 Signaling Pathway (AID 357).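 Also: ME-180 reporter cells stimulated with EGF at its EC50 level; % is scaled to controls: 0 for no effect and ±100 for the full control effect.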 The conditions noted are these: ME-180 AP-1-bla reporter, EGF-induced, beta-lactamase ratio, 5 h. The essentials:
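Read-out was the 460nm/530nm emission ratio (excitation 405nm) after CCF4 loading for 2.5 hours at room temperature. Cells carried an AP-1-driven beta-lactamase reporter, were stimulated with EC50 EGF plus compound for 5 hours, and AC50 values came from titrations.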

Assay [2] concerns the target Cytochrome P450 1A2 (Homo sapiens) (UniProt P05177). The assay can be described thus: p450-cyp1a2 (AID 410; calls by dose curve; also: potency is read from the fitted curve at half-maximal effect;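 as to activity change, negative = inhibition: -100% = full effect of reference inhibitor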). The conditions noted are these: recombinant CYP1A2, luciferin-ME demethylation, luminescence; series mostly up to 57 µM. The essentials:
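Read-out is luminescence from luciferin produced by CYP1A2 demethylation of Luciferin-ME (100uM, at Km). Detection reagent stopped the 60 min NADPH-dependent reaction; signals were normalized to 57 uM furafylline.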

Assay [3] can be described thus: Stat Signaling Pathway (AID 446).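 Also: ME-180 cervical cancer cells given 40 pM IL-6 alongside compound; SIE-controlled beta-lactamase reporter measured as 460/530 nm FRET emission ratio; % is scaled to controls: 0 for no effect and ±100 for the full control effect.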 The conditions noted are these: ME-180 (cervical carcinoma) SIE beta-lactamase reporter, IL-6 stimulated, 5 h. The essentials:
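Overnight-plated ME-180 cells bearing a STAT Inducible Element beta-lactamase reporter; 5 h co-exposure to compound and 40 pM IL-6; values normalized to 300 pM IL-6 and 125 nM JAK inhibitor controls.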

Assay [4] concerns the target Glucocorticoid receptor (Homo sapiens) (UniProt P04150). The assay can be described thus: GR-GFP Redistribution (AID 450;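 active = compounds whose dose series gives a full or clear partial fitted curve of increased nuclear translocation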; also: potency is read from the fitted curve at half-maximal effect). To be noted: U2OS GR-GFP nuclear translocation, laser cytometry, 2 h.
For assay [5] the target is unchanged. The assay is described as follows: GR-EFC Redistribution (AID 451; calls by dose curve; also: potency is read from the fitted curve at half-maximal effect). To be noted: CHO-K1 GR-EFC translocation, beta-gal luminescence, 2 h. The essentials: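 CHO-K1 cells expressing nuclear EA and GR-ED fragments of b-gal; compounds titrated up to 46 uM final, 2 h at 37 C. GR nuclear translocation read as complemented b-gal luminescence after 1 h RT detection.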

Assay [6] deals with Mitogen-activated protein kinase 10 (Mus musculus) (UniProt Q61831). The assay is described as follows: JNK3 AlphaScreen Assay (AID 530).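 Also: kinase came from lysate of stimulated human HepG2 cells; signal reports phosphorylation of biotinylated GST-cJun 1-79 at Ser73 with 10 µM ATP; % is scaled to controls: 0 for no effect and ±100 for the full control effect.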 The conditions noted are these: JNK3 lysate, c-Jun phosphorylation; series mostly up to 57.1 µM. The essentials:
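HepG2 lysate (IL-1b/TNFa pre-activated) + biotin-GST-cJun 1-79 + anti-pSer73 cJun; cpd titration, 15 min RT; ATP 10 uM start; Tris pH 7.6, MgCl2, DTT, vanadate; beads in EDTA buffer; AlphaScreen.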
A general note: In Alpha technology, singlet oxygen from a donor bead excites a nearby acceptor bead.

Assay [7] in a line: Cell Viability - BJ (AID 421; calls by dose curve;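 also: potency is read from the fitted curve at half-maximal effect; cells exposed to compound for 40 hours at 37 °C before readout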). To be noted: BJ fibroblast viability, qHTS. The essentials:
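Quantitative HTS: ATP depletion in BJ cells after 40 hr compound exposure in complete culture medium, detected with CellTiter-Glo; AC50 from standard Hill fits.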

The nature of assay [8]: Cell Viability - Jurkat (AID 426;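 active = dose-dependent loss of cell ATP signal giving a full or clear fitted curve, ranked by lower potency value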; also: potency is read from the fitted curve at half-maximal effect). To be noted: qHTS. The essentials: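 Cytotoxicity was scored as loss of cellular ATP, measured by luciferase-based luminescence, in Jurkat clone E6-1 cells after 40 h compound treatment; tamoxifen and doxorubicin served as positive controls.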
For orientation: qHTS replaces the single test concentration by a dilution series.

Assay [9] is described as follows: Cell Viability - Hek293 (AID 427;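 active = compounds whose dose-response curve shows a full or clear partial loss of cell viability, called from curve shape rather than a numeric limit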;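 also: potency is read from the fitted curve at half-maximal effect; cells exposed to compound for 40 hours at 37 °C before reading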). To be noted: qHTS. The essentials: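 AC50 values derive from Hill-modelled concentration-response of ATP-based luminescence, normalized between DMSO-only and 100 uM tamoxifen controls. Cells were exposed in complete culture medium for 40 hr at 37 °C before detection.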
The nature of assay [10]: Cell Viability - HepG2 (AID 433; calls by dose curve; also: potency is read from the fitted curve at half-maximal effect). To be noted: qHTS. The essentials: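 HepG2 hepatocellular carcinoma cells (1500/well) were treated with compounds for 40 h at 37 °C in complete medium; intracellular ATP was read by CellTiter-Glo luminescence. Data were normalized to DMSO and 100 uM tamoxifen, and AC50 came from Hill fits.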
The nature of assay [11]: Cell Viability - MRC5 (AID 434; calls by dose curve;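 also: potency is read from the fitted curve at half-maximal effect; potency reflects cytotoxicity seen as loss of intracellular ATP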). The conditions noted are these: MRC5 lung fibroblast viability, qHTS. The essentials: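 ATP luminescence read-out (CellTiter-Glo, 20 min RT) after 40 hr, 37 °C compound exposure of 1500 MRC5 cells/well. Data normalized to DMSO (basal) and 100 uM tamoxifen (100% inhibition); AC50 from standard Hill equation.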
Assay [12] is described as follows: Cell Viability - SK-N-SH (AID 435; calls by dose curve;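 also: potency is read from the fitted curve at half-maximal effect; compound exposure lasted 40 h at 37 °C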). To be noted: SK-N-SH neuroblastoma cell viability qHTS. The essentials: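 SK-N-SH human neuroblastoma cells (1500/well) were exposed to compounds in complete medium for 40 h at 37 °C, and intracellular ATP was then measured by CellTiter-Glo luminescence. AC50 was taken from Hill fits, normalized to DMSO and 100 uM tamoxifen.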

Assay [13] can be described thus: NFAT Signaling Pathway (AID 444).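 Also: carbachol stimulus at about its EC50 of 1 µM final; % is scaled to controls: 0 for no effect and ±100 for the full control effect.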 The conditions noted are these: Jurkat NFAT-bla M1, carbachol, beta-lactamase ratio, 5 h; at 38 µM (top of the series) unless noted. The essentials: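 Jurkat cells with NFAT-driven β-lactamase reporter and co-expressed M1 receptor, stimulated with carbachol (final 1 uM, ~EC50), compound titration, 5 h at 37 °C. CCF4 loaded 1 h at RT; 460/530 nm ratio gave %activity and AC50.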

Assay [14] in a line: Cell Viability - N2a (AID 540; active = well fitted curve in the direction sought with a large enough effect; an effect the other way counts as inactive or inconclusive;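 also: plate controls were DMSO alone for no effect and tamoxifen control for full effect; nearly all actives have a fitted effect of over 45% in size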). The conditions noted are these: N2a mouse neuroblastoma cell viability; activity change, negative = cytotoxicity: at 92.2 µM (top of the series). The essentials: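 In this qHTS cytotoxicity screen, ATP-dependent luciferase luminescence reports viable N2a cells after a 40 hr compound exposure in complete culture medium. Potencies are AC50 values from standard Hill equation fits.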

Assay [15] can be described thus: Cell Viability - NIH 3T3 (AID 541; active = well fitted curve in the direction sought with a large enough effect; an effect the other way counts as inactive or inconclusive;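 also: plate controls were DMSO alone for no effect and tamoxifen positive control for full effect; nearly all actives have a fitted effect of over 25% in size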). To be noted: NIH 3T3 cell viability, qHTS; activity change, negative = cytotoxicity: at 92.2 µM (top of the series). The essentials:
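In this cytotoxicity screen, acute toxicity is scored as an ATP drop measured by CellTiter-Glo in NIH 3T3 fibroblasts following a 40 hr, 37 °C incubation with compound.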

Assay [16] is described as follows: Cell Viability - HUV-EC-C (AID 542; active = well fitted curve in the direction sought with a large enough effect; an effect the other way counts as inactive or inconclusive; also: % is scaled to controls: 0 for no effect and ±100 for the full control effect; nearly all actives have a fitted effect of over 35% in size). To be noted: HUV-EC-C endothelial cell viability, qHTS; series mostly up to 92.2 µM. The essentials: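 Concentration-dependent ATP loss in HUV-EC-C cells is the measure. Exposure lasts 40 hr at 37 °C; luminescence follows CellTiter-Glo addition, and Hill fits give AC50.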
Assay [17] is described as follows: Cell Viability - H-4-II-E (AID 543; active = well fitted curve in the direction sought with a large enough effect; an effect the other way counts as inactive or inconclusive; also: % is scaled to controls: 0 for no effect and ±100 for the full control effect; nearly all actives have a fitted effect of over 35% in size). To be noted: H-4-II-E rat hepatoma viability; series mostly up to 92.2 µM. The essentials: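 AC50 from Hill-modelled qHTS concentration-response curves. H-4-II-E rat hepatoma cells in complete medium, 40 hr exposure at 37 °C, viability by CellTiter-Glo ATP luminescence.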
Assay [18] is described as follows: Cell Viability - SH-SY5Y (AID 544; active = well fitted curve in the direction sought with a large enough effect; an effect the other way counts as inactive or inconclusive;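 also: 0% = DMSO alone and -100% = 100 µM tamoxifen; nearly all actives have a fitted effect of over 55% in size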). The conditions noted are these: SH-SY5Y neuroblastoma cell viability; viability change, negative = cytotoxic: at 92.2 µM (top of the series). The essentials: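 Quantitative HTS in SH-SY5Y neuroblastoma cells, 40 hr treatment at 37 °C, ATP content by luciferase luminescence; AC50 from Hill fits.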
Assay [19] is described as follows: Cell Viability - Renal Proximal Tubule (AID 545; active = well fitted curve in the direction sought with a large enough effect; an effect the other way counts as inactive or inconclusive;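 also: 0% = DMSO only and -100% = 100 µM tamoxifen; nearly all actives have a fitted effect of over 40% in size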). To be noted: renal proximal tubule cells viability, primary cells of rat origin; activity change, negative = cytotoxicity: at 91.7 µM (top of the series). The essentials: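 Primary rat renal proximal tubule cells (1000/well) were treated with compounds for 40 hr at 37 °C in complete medium. Intracellular ATP was measured by CellTiter-Glo luminescence, and AC50 values came from Hill-equation fits of concentration-response data.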

Where “and” joins values, the source holds several entries; their conditions need not be identical. Equal entries are not always repeated. A number with no mark means an inactive call. Inconclusive results are not listed. Calls of active or inactive are those of the source. Unless noted, calls follow the shape of the dose curve; as a rule, active = well fitted curve in either direction with a large enough effect (not every such curve was filed as active); inconclusive = small, poorly fitted or top-dose-only effect, or another doubt; inactive = flat fitted curve, though single readings scatter.

Chain of Cytochrome P450 1A2 (Homo sapiens) (P05177 whole entry, looked up): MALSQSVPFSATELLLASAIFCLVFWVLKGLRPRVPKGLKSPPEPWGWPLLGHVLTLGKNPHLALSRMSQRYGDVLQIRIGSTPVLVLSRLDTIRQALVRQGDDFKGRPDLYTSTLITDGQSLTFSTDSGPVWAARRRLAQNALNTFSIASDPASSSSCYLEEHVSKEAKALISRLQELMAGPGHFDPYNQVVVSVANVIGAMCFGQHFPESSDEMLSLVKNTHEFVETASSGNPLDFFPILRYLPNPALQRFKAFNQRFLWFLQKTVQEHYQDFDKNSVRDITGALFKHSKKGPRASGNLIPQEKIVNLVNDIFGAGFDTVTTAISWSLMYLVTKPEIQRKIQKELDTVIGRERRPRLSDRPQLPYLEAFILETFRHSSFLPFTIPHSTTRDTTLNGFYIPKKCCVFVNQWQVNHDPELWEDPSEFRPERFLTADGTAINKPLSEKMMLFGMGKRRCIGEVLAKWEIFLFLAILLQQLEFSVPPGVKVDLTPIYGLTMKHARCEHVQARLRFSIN
Chain of Glucocorticoid receptor (Homo sapiens) (P04150 whole entry, looked up, the tested form may be a part): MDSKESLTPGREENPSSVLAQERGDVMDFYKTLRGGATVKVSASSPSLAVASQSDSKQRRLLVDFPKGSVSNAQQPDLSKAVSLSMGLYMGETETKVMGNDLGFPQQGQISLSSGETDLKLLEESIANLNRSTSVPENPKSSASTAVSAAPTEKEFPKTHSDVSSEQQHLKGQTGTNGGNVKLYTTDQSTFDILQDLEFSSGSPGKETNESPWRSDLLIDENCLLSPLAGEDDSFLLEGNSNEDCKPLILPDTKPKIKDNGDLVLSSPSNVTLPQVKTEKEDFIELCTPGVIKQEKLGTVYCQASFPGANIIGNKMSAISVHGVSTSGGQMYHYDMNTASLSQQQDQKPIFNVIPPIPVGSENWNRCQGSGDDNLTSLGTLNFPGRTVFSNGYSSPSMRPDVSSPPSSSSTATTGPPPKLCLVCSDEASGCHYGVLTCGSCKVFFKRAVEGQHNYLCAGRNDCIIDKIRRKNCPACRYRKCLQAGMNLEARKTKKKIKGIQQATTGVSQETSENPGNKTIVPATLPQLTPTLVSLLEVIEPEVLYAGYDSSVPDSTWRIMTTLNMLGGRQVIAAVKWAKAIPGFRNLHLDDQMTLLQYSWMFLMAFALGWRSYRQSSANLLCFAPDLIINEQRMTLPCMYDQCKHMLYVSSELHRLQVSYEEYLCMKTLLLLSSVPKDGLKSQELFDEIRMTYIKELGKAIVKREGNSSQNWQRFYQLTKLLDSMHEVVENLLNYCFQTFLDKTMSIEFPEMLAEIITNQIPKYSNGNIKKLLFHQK

Regarding `COc1cc2c(CCNC(C)=O)c[nH]c2cc1Cl`, the activity change, negative = inhibition in [1] (at 38 µM (top of the series)) was -0.206%. In addition, the Potency in assay [2] is 1 µM (active) and 126 nM (active); in assay [4], greater than 46 µM; in assay [5], greater than 46 µM. Also, the activity, negative = inhibition in [3] (at 38 µM (top of the series)) is -15.8%. Moreover, the Potency entry in assay [6] was “inactive”.
Consider `N#C/C(=C\c1ccc(O)c(O)c1)C(=O)NCc1ccccc1`, for which the activity change, negative = inhibition in [1] (at 38 µM (top of the series)) was -8.08%. The Potency in [2] is 12.6 µM (active) and 7.94 µM (active); in assay [4], greater than 46 µM. For the same compound, the activity, negative = inhibition in assay [3] (at 38 µM (top of the series)) was -18.4%. In addition, in [6], the Potency entry was “inactive”.
In the case of `CN=c1nc(-c2ccccc2)n(-c2ccccc2)s1`, the activity change, negative = inhibition in assay [1] (at 38 µM (top of the series)) is 20.8%. Moreover, the Potency is 5.01 µM (active) in assay [2] and greater than 46 µM in assay [4]. For the same compound, the activity, negative = inhibition in assay [3] (at 38 µM (top of the series)) was 8.46%. Also, the Potency entry in [6] was “inactive”.
Regarding `CC1(C)S[C@@H]2[C@H](NC(=O)[C@H](N)c3ccccc3)C(=O)N2[C@H]1C(=O)O`, the activity change, negative = inhibition in [1] (at 17.2 µM (top of the series)) was 6.1%; in assay [13] it was 3.92% [at 17.2 µM]. The Potency in assay [7], in [8], in assay [9], in assay [10], in assay [11] and in assay [12] was greater than 92 µM throughout. Besides, in assay [3] (at 17.2 µM (top of the series)), the activity, negative = inhibition is 1.21%. Further, the Potency result in assay [6], in [14], in assay [15], in [16], in assay [17] and in assay [18] was “inactive” in each case. Besides, the activity change, negative = cytotoxicity in assay [19] is -5.39%.
Regarding `CCCn1c(=O)c2[nH]c(-c3ccc(OCC(=O)NCCN)cc3)nc2n(CCC)c1=O`, in assay [1] (at 38 µM (top of the series)), the activity change, negative = inhibition is 6.39%. Besides, the Potency result in assay [2] and in assay [6] was “inactive” throughout. In addition, the activity, negative = inhibition in [3] (at 38 µM (top of the series)) is -14%. For the same compound, the Potency in assay [4] and in assay [5] was greater than 46 µM throughout.
In the case of `N=C(N)SCCc1ccc(CCSC(=N)N)cc1`, in [1] (at 38 µM (top of the series)), the activity change, negative = inhibition is 14.8%. The Potency entry in [2] and in assay [6] was “inactive” each time. Moreover, the Potency in [4] is greater than 46 µM.
Consider `CCCN(CC1CC1)c1nc(C)nc(Nc2c(Cl)cc(Cl)cc2Cl)c1Cl`, for which the activity change, negative = inhibition in assay [1] (at 38 µM (top of the series)) is 18.7%. Moreover, the Potency result in [2] is “inactive”. Moreover, the activity, negative = inhibition in assay [3] (at 38 µM (top of the series)) was -12.8%. Further, the Potency in [4] and in [5] was greater than 46 µM throughout.
Take `COc1ccccc1CNCCCCCCNCCCCCCCCNCCCCCCNCc1ccccc1OC`: the activity change, negative = inhibition in assay [1] (at 38 µM (top of the series)) was -8.92%. The Potency result in assay [2] and in assay [6] was “inactive” throughout. For the same compound, the Potency in assay [4] is greater than 46 µM.
For `Nc1nc(Cl)nc2c1ncn2[C@@H]1O[C@H](CO)[C@@H](O)[C@H]1O`, the activity change, negative = inhibition in [1] (at 17.2 µM (top of the series)) is 0.568%. Besides, the activity, negative = inhibition in assay [3] (at 17.2 µM (top of the series)) was 24.3%. In addition, the Potency in assay [4] is greater than 20.6 µM.
On to `Cn1c(=O)c2[nH]c(-c3ccccc3)nc2n(C)c1=O`, for which the activity change, negative = inhibition in [1] (at 38 µM (top of the series)) is 14.7%. The figures for the Potency in assay [2], in assay [4] and in [5] were 2 µM (active), greater than 46 µM and greater than 46 µM, respectively. In addition, the activity, negative = inhibition in [3] (at 38 µM (top of the series)) was -0.0891%. In assay [6], the Potency result is “inactive”.

For the origin of these results see PubChem BioAssay (NCATS).
